Source: PubChem BioAssay
Mcl-1 Bim block: inhibitors of Bim-Mcl-1 interaction, human; Q07820; Bead-based flow cytometry, Bim peptide-Mcl-1 binding; inhibition, % at 10 µM; hit rate 0.1% among 190,000; AID 1009; in the data active = inhibition above about 40%;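 note: 0% = no compound tracer wells and 100% = peptide blocker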
Target sequence (Q07820 whole entry, looked up): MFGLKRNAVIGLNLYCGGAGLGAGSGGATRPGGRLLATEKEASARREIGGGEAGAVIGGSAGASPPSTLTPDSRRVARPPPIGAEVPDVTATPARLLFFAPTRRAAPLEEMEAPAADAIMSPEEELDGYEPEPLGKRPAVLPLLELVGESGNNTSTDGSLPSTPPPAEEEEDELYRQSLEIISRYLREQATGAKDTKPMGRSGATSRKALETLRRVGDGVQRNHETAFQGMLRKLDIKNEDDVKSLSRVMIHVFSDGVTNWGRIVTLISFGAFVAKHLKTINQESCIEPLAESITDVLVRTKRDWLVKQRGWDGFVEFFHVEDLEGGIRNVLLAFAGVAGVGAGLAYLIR
Mcl1 Bid PPI: disrupts binding of human Mcl-1 to Bid peptide. AID 1021. hit rate 0.97% among 220,000. inhibition, % at 21.7 µM. Q07820. TR-FRET Mcl-1/Bid-Dy647 peptide binding, 1536-well;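 active = compounds that cut the binding signal by more than half at the single screening dose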;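 note: His-tagged Mcl-1 with europium anti-His antibody binding Bid BH3 peptide; 0% = Mcl-1 plus peptide wells and 100% = peptide-only wells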
Mcl1 Noxa PPI: Mcl-1/Noxa interaction inhibition; Q07820; inhibition, % at 21.7 µM; hit rate 1.5% among 220,000; TR-FRET Mcl-1/Noxa peptide binding, 2 h;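 active = compounds that cut the protein-peptide binding signal by more than 50% relative to plate controls in a single-dose test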;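 note: His-tagged Mcl-1 with rhodamine Noxa BH3 peptide and terbium anti-His antibody; 0% = Mcl-1 plus Noxa peptide wells and 100% = peptide-only wells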
MCL1-BIM inh: disrupts human MCL1 binding to BIM-BH3 peptide | GST-MCL1 / FITC-Bim-BH3 fluorescence polarization | Q07820 | AID 2057 | hit rate 0.68% among 320,000 | inhibition, % at 10.9 µM;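 active = inhibition above the mean inhibition of all tested compounds plus 3 SD, set per campaign, cut at about 40% in these data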;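 note: 0% = DMSO wells and 100% = unlabeled Bim-BH3 peptide control; higher means more loss of mP so more displacement of Bim peptide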
* = called active by the depositor. Sampled rows, rich in hits. Any-hit rate of the full collection: about 2%.

CC(=O)COC(=O)C1CCN(S(=O)(=O)c2cc([N+](=O)[O-])ccc2Cl)CC1 was read as Mcl1 Bid PPI 10.6, Mcl1 Noxa PPI 8.2 and MCL1-BIM inh 18.4.
For Cc1ncsc1CCC(=O)N1CCCC(C(=O)c2ccc3c(c2)OCO3)C1 (stereo unspecified) the results were Mcl-1 Bim block 0.0, Mcl1 Bid PPI -32.2, Mcl1 Noxa PPI 9.0 and MCL1-BIM inh 2.8.
`O=C(O)CC(SCc1ccc(C(=O)O)o1)C(=O)O` (stereo unspecified) gave Mcl-1 Bim block -4.0, Mcl1 Bid PPI 52.6*, Mcl1 Noxa PPI 13.9 and MCL1-BIM inh 3.0.
CN(CC(=O)Nc1ccc(Cl)c(Cl)c1)C(=O)CC1OC(=O)c2ccccc21 (stereo unspecified) was read as MCL1-BIM inh 5.1.
Screening COc1ccccc1C1C=C(c2ccc(Cl)cc2)Nc2nc(N3C(=O)CCC3=O)nn21 (stereo unspecified) returned Mcl-1 Bim block -5.0, Mcl1 Bid PPI -23.5, Mcl1 Noxa PPI 8.5 and MCL1-BIM inh 19.1.
O=C(COCC(=O)NCc1ccccc1)NCc1ccccc1 was read as Mcl-1 Bim block 49.0*, Mcl1 Bid PPI -18.6, Mcl1 Noxa PPI 3.8 and MCL1-BIM inh -2.4.
`OCc1ccccc1SSc1ccccc1CO` gave MCL1-BIM inh 19.1.
O=c1oc2ccccc2c(O)c1/C=C1\C=Nc2ccccc21 was read as Mcl-1 Bim block 0.0, Mcl1 Bid PPI -53.5, Mcl1 Noxa PPI 78.2* and MCL1-BIM inh -25.7.
`Cc1ccc(C(=O)Nc2c(-c3cccs3)c(=O)c3ccccc3n2C)cc1` gave Mcl-1 Bim block 1.0, Mcl1 Bid PPI 66.3*, Mcl1 Noxa PPI -0.1 and MCL1-BIM inh -0.2.
Screening Cc1cccc(NC(=O)CN2C(=O)N/C(=C/c3cc(C)n(-c4cccnc4)c3C)C2=O)c1 returned Mcl-1 Bim block 0.0, Mcl1 Bid PPI -25.0, Mcl1 Noxa PPI 16.3 and MCL1-BIM inh 1.0.
COC(=O)c1ccc(NC(=O)CN2C(=O)CC(C)S(=O)(=O)c3ccccc32)cc1 (stereo unspecified) was read as MCL1-BIM inh 5.0.
Cc1cccn2c(=O)c3cc(C#N)c(=NC(=O)c4ccccc4)n(Cc4ccco4)c3nc12 was read as MCL1-BIM inh 31.1.
`COc1cccc(OC)c1/C=C/C(=O)NC1CCCCC1` gave MCL1-BIM inh -8.1.
COc1ccc(S(=O)(=O)NCc2cc(-c3ccccc3Cl)no2)cc1 was read as Mcl-1 Bim block -2.0, Mcl1 Bid PPI -15.3, Mcl1 Noxa PPI -5.5 and MCL1-BIM inh -5.7.
O=C(N/N=C/c1ccncc1)c1ccc(-n2cccc2)cc1 was read as Mcl-1 Bim block -2.0, Mcl1 Bid PPI -10.6, Mcl1 Noxa PPI 59.3* and MCL1-BIM inh 11.1.
For CCOC(CCNC(=O)c1cn(CC(C)C)c(=O)c2c1c1ccccc1n2C)OCC the results were MCL1-BIM inh -2.5.
`Cc1[nH]n(-c2ncc(-c3ccccc3)s2)c(=O)c1C(c1ccc(Cl)cc1)C(C#N)C#N` (stereo unspecified) gave Mcl-1 Bim block 0.0, Mcl1 Bid PPI 18.0, Mcl1 Noxa PPI 80.7* and MCL1-BIM inh 10.4.
For CCc1nnc(NS(=O)(=O)c2ccc(NC(=S)NC(=O)/C=C/c3ccc(C(C)C)cc3)cc2)s1 the results were Mcl-1 Bim block -4.0, Mcl1 Bid PPI 100.3* and MCL1-BIM inh 12.1.
For O=C(Nc1nnc(C2CC2)s1)c1n[nH]c(=O)c2ccccc12 the results were Mcl1 Bid PPI -22.2, Mcl1 Noxa PPI -7.6 and MCL1-BIM inh -2.9.
For COc1ccc(Cn2c(CCC(=O)NCc3ccco3)nc3cccnc32)cc1 the results were Mcl-1 Bim block -3.0, Mcl1 Bid PPI -43.7, Mcl1 Noxa PPI 64.9* and MCL1-BIM inh -3.0.
Screening Cc1ccc(C)c(S(=O)(=O)N2CCN(CC(=O)N3CCc4ccccc4C3)CC2)c1 returned Mcl-1 Bim block 0.0, Mcl1 Bid PPI 62.4*, Mcl1 Noxa PPI 6.6 and MCL1-BIM inh 1.7.
For O=C(N/N=C/c1ccc(O)cc1O)c1ccc(CN2C(=O)c3cccc4cccc2c34)cc1 the results were Mcl-1 Bim block -1.0, Mcl1 Bid PPI -45.9, Mcl1 Noxa PPI 77.7* and MCL1-BIM inh 7.5.
Screening O=c1oc2cc(O)c(Cl)cc2c2ccccc12 returned Mcl-1 Bim block -1.0, Mcl1 Bid PPI -60.8, Mcl1 Noxa PPI 53.8* and MCL1-BIM inh -2.2.
For COc1cccc(CN(C(=O)/C=C/c2ccc(Cl)cc2)C2CCS(=O)(=O)C2)c1 (stereo unspecified) the results were Mcl-1 Bim block 1.0, Mcl1 Bid PPI 84.3*, Mcl1 Noxa PPI 37.4 and MCL1-BIM inh 6.7.
`CCCCn1c(NCc2ccc(N(C)C)cc2)nc2ccccc21` gave Mcl1 Bid PPI -29.9, Mcl1 Noxa PPI 89.4* and MCL1-BIM inh 0.0.
CSc1nc(NCc2ccco2)c2c3c(sc2n1)CN(C)CC3 was read as Mcl-1 Bim block 2.0, Mcl1 Bid PPI 9.4, Mcl1 Noxa PPI 57.3* and MCL1-BIM inh 17.3.
For N=C1S/C(=C\c2ccco2)C(=O)N1c1ccc2c(c1)OCO2 the results were Mcl-1 Bim block 4.0, Mcl1 Bid PPI 38.8, Mcl1 Noxa PPI 83.8* and MCL1-BIM inh 20.5.
For Cc1ccc2nc(Nc3ccc(C)c(C)c3)c3nncn3c2c1 the results were MCL1-BIM inh 8.7.
`COc1ccc(/C=C(/NC(=O)c2ccccc2OC)C(=O)Nc2ccc(C(=O)O)cc2)cc1` gave MCL1-BIM inh 1.2.
Screening NC(=O)c1ccsc1NC(=O)c1ccc(N2CCCC2=O)cc1 returned Mcl-1 Bim block 0.0, Mcl1 Bid PPI -1.7, Mcl1 Noxa PPI 54.9* and MCL1-BIM inh 5.2.
CC(=O)Oc1cccc(N2C(=O)C3C4C=CC(CC4)C3C2=O)c1 (stereo unspecified) was read as MCL1-BIM inh 5.6.
Screening CNC(=O)COC(=O)/C=C/c1nc2ccccc2s1 returned Mcl-1 Bim block 2.0, Mcl1 Bid PPI -9.7, Mcl1 Noxa PPI -4.4 and MCL1-BIM inh 3.1.
COc1ccc(C(=O)Nc2c(-c3cccs3)c(=O)c3ccccc3n2C)cc1 was read as Mcl1 Bid PPI -7.8, Mcl1 Noxa PPI 12.7 and MCL1-BIM inh 8.3.
